PubChem BioAssay AID1159580 (chemical genetic matrix, 2015)
Values joined by “and” are separate entries in the source; they are usually repeats but may differ in a detail not shown here. Equal entries are not always repeated. Out of some 5,500 compounds screened, about 2,000 (36%) were called active. Roughly 18% stayed inconclusive and do not appear here. No stated cut-off is given here; in the data, active means normalized growth mostly below about 0.91 (no sharp cut-off); inconclusive means no clear call, values can overlap the other calls; inactive means mostly above about 0.92. Some of the results follow.

Assay: chemical genetic growth profiling, strain panel (AID 1159580);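 further: tested at 20 µM; growth read once vehicle control cultures reached saturation at 30 °C; 1 = growth at the plate median or of vehicle wells; lower values mean less growth of the strain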
Conditions: S. cerevisiae deletion strains, growth OD

Measured: normalized growth

CCCCCCCCC(=O)NCc1ccc(O)c(OC)c1
inactive: locus YAL013W, strain DEP1, active compounds read low 0.99 | locus YAL021C, strain ccr4, active compounds read low 0.996 | locus YAL026C, strain drs2, active compounds read low 1.01 | locus YAL030W, strain snc1, active compounds read low 1 | locus YAL040C, strain CLN3, active compounds read low 0.982 | locus YBL061C, strain skt5, active compounds read low 1.01 | locus YBR009C, strain hhf1, active compounds read low 0.987 | locus YBR021W, strain FUR4, active compounds read low 0.958 | locus YBR023C, strain chs3, active compounds read low 0.989 | locus YBR171W, strain sec66, active compounds read low 0.983 | locus YBR229C, strain ROT2, active compounds read low 0.988 | locus YBR231C, strain swc5, active compounds read low 0.995 | locus YBR279W, strain paf1, active compounds read low 1.01 | locus YCL011C, strain gbp2, active compounds read low 0.981 | locus YCL016C, strain dcc1, active compounds read low 0.984 | locus YCL029C, strain bik1, active compounds read low 0.989 | locus YCL061C, strain MRC1 (second series), active compounds read low 0.994 | locus YCL061C, strain MRC1, active compounds read low 1 | locus YCL069W, strain vba3, active compounds read low 0.979 | locus YCR088W, strain abp1, active compounds read low 0.975 | locus YDL005C, strain med2, active compounds read low 0.995 | locus YDL035C, strain GPR1, active compounds read low 0.981 | locus YDL040C, strain nat1, active compounds read low 1 | locus YDL074C, strain BRE1, active compounds read low 0.981 | locus YDL101C, strain DUN1, active compounds read low 0.976 | locus YDL134C, strain PPH21, active compounds read low 0.976 | locus YDL185W, strain tfp1, active compounds read low 0.991 | locus YDL192W, strain arf1, active compounds read low 0.989 | locus YDR001C, strain nth1, active compounds read low 0.988 | locus YDR069C, strain doa4, active compounds read low 1 | locus YDR101C, strain arx1, active compounds read low 0.98 | locus YDR137W, strain rgp1, active compounds read low 1.03 | locus YDR150W, strain NUM1, active compounds read low 0.989 | locus YDR159W, strain sac3, active compounds read low 1.07 | locus YDR162C, strain NBP2, active compounds read low 1.01 | locus YDR195W, strain ref2 1.04 | locus YDR297W, strain sur2, active compounds read low 1 | locus YDR318W, strain mcm21, active compounds read low 0.965 | locus YDR334W, strain swr1, active compounds read low 0.997 | locus YDR335W, strain msn5, active compounds read low 1.01 | locus YDR363W, strain ESC2, active compounds read low 0.988 | locus YDR388W, active compounds read low 0.981 | locus YDR392W, strain spt3, active compounds read low 0.805 | locus YDR502C, strain sam2, active compounds read low 0.978 | locus YEL003W, strain gim4, active compounds read low 0.985 | locus YEL037C, strain rad23, active compounds read low 0.982 | locus YEL061C, strain CIN8 (second series), active compounds read low 0.982 | locus YEL061C, strain CIN8, active compounds read low 0.998 | locus YER002W, strain NOP16, active compounds read low 0.986 | locus YER015W, strain faa2, active compounds read low 1.01 | locus YER016W, strain bim1, active compounds read low 1.01 | locus YER110C, active compounds read low 0.981 | locus YER111C, strain swi4, active compounds read low 0.991 | locus YER155C, strain BEM2 (second series), active compounds read low 0.964 | locus YER155C, strain BEM2, active compounds read low 0.985 | locus YER167W, strain BCK2, active compounds read low 0.978 | locus YFR010W, strain ubp6, active compounds read low 1.02 | locus YGL078C, strain dbp3, active compounds read low 0.992 | locus YGL086W, strain mad1, active compounds read low 0.967 | locus YGL167C, strain pmr1, active compounds read low 1 | locus YGL173C, strain kem1, active compounds read low 1.01 | locus YGL227W, strain vid30, active compounds read low 0.971 | locus YGL240W, strain doc1, active compounds read low 0.994 | locus YGL248W, strain PDE1, active compounds read low 0.981 | locus YGL253W, strain hxk2, active compounds read low 1.03 | locus YGR078C, strain PAC10, active compounds read low 1.01 and 1 | locus YGR135W, strain pre9, active compounds read low 0.987 | locus YGR229C, strain SMI1, active compounds read low 1 | locus YGR252W, strain gcn5, active compounds read low 0.872 | locus YHR013C, strain ard1, active compounds read low 0.992 | locus YHR027C, strain rpn1, active compounds read low 1.02 | locus YHR030C, strain SLT2, active compounds read low 0.988 and 1.01 | locus YHR079C, strain IRE1 (second series), active compounds read low 0.985 | locus YHR079C, strain IRE1, active compounds read low 0.985 | locus YHR094C, strain hxt1, active compounds read low 0.979 | locus YHR129C, strain ARP1, active compounds read low 0.988 | locus YHR142W, strain chs7, active compounds read low 0.983 | locus YHR200W, strain rpn10, active compounds read low 0.981 | locus YIL066C, strain RNR3, active compounds read low 0.953 | locus YIL073C, strain SPO22, active compounds read low 0.958 | locus YIL125W, strain kgd1, active compounds read low 0.99 | locus YIR030C, strain dcg1, active compounds read low 0.983 | locus YJL092W, strain hpr5, active compounds read low 0.978 | locus YJL095W, strain BCK1 (second series), active compounds read low 1 | locus YJL095W, strain BCK1, active compounds read low 0.989 and 1 | locus YJL115W, strain asf1, active compounds read low 0.988 | locus YJL129C, strain trk1, active compounds read low 0.977 | locus YJL134W, strain LCB3, active compounds read low 0.989 | locus YJL154C, strain vps35, active compounds read low 0.983 | locus YJL164C, strain tpk1, active compounds read low 0.972 | locus YJL166W, strain qcr8, active compounds read low 0.991 | locus YJL168C, strain set2, active compounds read low 0.99 | locus YJL187C, strain SWE1 (second series), active compounds read low 0.978 | locus YJL187C, strain SWE1, active compounds read low 1.02 | locus YJR043C, strain POL32, active compounds read low 0.983 | locus YJR066W, strain TOR1, active compounds read low 0.91
